# Pf growth 96h – P. falciparum growth inhibition at 96 hour, primary screen for plastid delayed-death inhibitors | P. falciparum luciferase reporter growth, 96 h | Potency, µM (top dose mostly 28.7 µM), inactives show top-dose activity change, negative = inhibition, actives largely listed as inhibitors | actives 6.9% (n = 320,000); also: potency is read from the fitted curve at half-maximal effect; % is scaled to controls: 0 for no effect and ±100 for the full control effect
#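 Erythrocytes infected with luciferase-expressing P. falciparum were dispensed at 2% hematocrit and 0.05% parasitemia (final), then incubated with compounds 96 hours at 37 C in 5% CO2. Luminescence after detection reagent addition reported growth.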
# HCMV inh – human cytomegalovirus inhibition; HFF cells, HCMV-luciferase reporter, 72 h; active compounds read low; activity change, negative = inhibition, % at 57.5 µM; actives 4.5% (n = 410,000); in the data active = activity change below about -60%; inconclusive = no clear call, values can overlap the other calls; inactive = above about -39%; also: % is scaled to controls: 0 for no effect and ±100 for the full control effect
#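 Screen run at 2 compound doses on HFFs infected with reporter HCMV, MOI 1 PFU/cell. Luciferase activity from cell lysates at 72 h post infection gave inhibition relative to buffer-only and Salinomycin wells.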
# HCV inh – blocks hepatitis C virus; AID 651820; actives 3.4% (n = 340,000); Huh7.5.1 HCVcc-Cre infection, luciferase reporter, 44 h; Potency, µM (series often up to 41.8 µM), for inactives: at the top dose activity change, negative = inhibition, actives largely listed as inhibitors; also: potency is read from the fitted curve at half-maximal effect; % is scaled to controls: 0 for no effect and ±100 for the full control effect
#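 Reporter virus HCVcc-Cre (~0.5 moi) infects cells exposed to compound; seeding density 1,000 cells/well with 4 h settling beforehand. Luminescence, 15 sec read, taken 44 h post-infection following a 15 min RT substrate incubation.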
# SARS PLpro yeast – blocks SARS-CoV papain-like protease in a yeast assay. S. cerevisiae expressing SARS-CoV PLpro, growth rescue. Potency, µM (series often up to 32.9 µM), for inactives: top-dose activity, positive = growth rescue, usual class: activators. actives 0.19% (n = 330,000); calls by dose curve; also: potency is read from the fitted curve at half-maximal effect; 0% is about no effect; nearly all actives have a fitted effect of over 55% in size
# Pf growth 48h – P. falciparum growth inhibition at 48 hours (one generation). P. falciparum luciferase growth in erythrocytes, 48 h. AID 504832. actives 5.9% (n = 310,000). Potency, µM (highest dose often 28.7 µM), inactives show at the highest dose activity change, negative = inhibition, usual class: inhibitors; also: potency is read from the fitted curve at half-maximal effect; % is scaled to controls: 0 for no effect and ±100 for the full control effect
#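 Erythrocytes infected with P. falciparum carrying an integrated firefly luciferase reporter (2% hematocrit, 0.1% parasitemia final) were exposed to compounds in RPMI 1640 with 0.5% Albumax at 37 C, 5% CO2. Growth inhibition was scored as reduced luminescence.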
# Sm TGR block – inhibitors of Schistosoma mansoni thioredoxin glutathione reductase; Q962Y6; purified TGR, DTNB reduction, TNB absorbance 405 nm; Potency, µM (highest dose often 114 µM), inactives show at the highest dose activity change, negative = inhibition, usual class: inhibitors; actives 3% (n = 360,000); AID 485364; also: potency is read from the fitted curve at half-maximal effect; % is scaled to controls: 0 for no effect and ±100 for the full control effect; nearly all actives have a fitted effect of over 60% in size
#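 Kinetic colorimetric format: TGR-catalysed, NADPH-driven DTNB reduction monitored via TNB absorbance. Enzyme dispensed at 20 nM; compound exposure 15 min at room temperature before reaction start.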
# The depositor's hits bear a star; ? = inconclusive; nt = not tested or not shown; ! = repeats disagree; [ ] = dose if it differs, or a comment. Rows were chosen to be rich in hits. Some 15% of all compounds tested hit in one or more screens of this group. Unless noted, calls follow the shape of the dose curve; as a rule, active = well fitted curve in the direction sought with a large enough effect; inconclusive = small, poorly fitted or top-dose-only effect, or another doubt; inactive = no such curve, though single readings can be large; an effect the other way counts as inactive or inconclusive.
SMILES,Pf growth 96h,HCMV inh,HCV inh,SARS PLpro yeast,Pf growth 48h,Sm TGR block
COc1ccc(/C=C/C(=O)NC(=S)Nc2ccccc2C(=O)NC2CCCCC2)cc1,23.2%,-11.3,25.1µM*,-0.7%,3.3%,-27.6%
CCOc1cc(CNC2CCCC2)cc(Cl)c1OCc1ccccc1,?,-23.2,12.6µM*,-6.3%,13.1µM*,8.8%
O=C(O)c1ccccc1SC1CC(=O)N(c2cccc3ccccc23)C1=O (configuration not stated),59.5%,-32.8,6.1%,-20.9%,2.08µM*,1.78µM*
CCOC(=O)N1CCN(S(=O)(=O)c2ccc(C(=O)Nc3sc4c(c3C(=O)OC)CCN(C)C4)cc2)CC1,?,-61.8*,?,-3.3%,-19.8%,0.0%
CC(=O)Nc1ncc([N+](=O)[O-])s1,-5.3%,7.1,nt,nt,-4.1%,nt
O=C(c1ccco1)N1CCN(C(=O)c2cccc3c2C(=O)N(Cc2cccnc2)C3)CC1,8.4%,-18.8,25.0%,-2.7%,nt,-31.8%
COCCCn1c(SCC(=O)Nc2ccc(C)cc2)nc2ccccc2c1=O,25.2%,-71.2*,3.8%,-1.2%,25.0%,8.0%
Cc1ccc(S(=O)(=O)N(C)C)cc1NC(=O)Cn1c(CN2CCOCC2)nc2ccccc2c1=O,-20.0%,-6.5,8.3%,3.0%,14.7µM*,0.3%
O=C(NNC(=S)Nc1ccc(F)cc1)c1cccc([N+](=O)[O-])c1,81.6%,41.9,7.7%,-0.8%,61.7%,-9.0%
CC(=O)c1c(C)[nH]c(C(=O)Nc2ccc(C)c(S(=O)(=O)N(C)C)c2)c1C,-6.6%,308.0,?,-1.6%,233.2%,0.0%
Cc1cc(OCC(=O)Nc2ccc(S(=O)(=O)N3CCN(C)CC3)cc2)cc(C)c1Cl,11.6%,-14.8,11.2µM*,-1.0%,?,-15.5%
CCOc1ccc(-c2nonc2NC(=O)c2ccco2)cc1,10.4µM*,?,4.9%,3.8%,0.3%,-3.5%
Cc1cc(NC(=O)COc2coc(CN3CCN(c4ccccc4F)CC3)cc2=O)no1,9.28µM*,-8.5,-15.3%,0.1%,?,-0.3%
O=C(CNC(=O)c1ccccc1)Oc1cccc(Cl)c1,nt,31.7,18.2%,nt,nt,nt
CCC(=O)Nc1ccc(SC#N)cc1C,-20.8%,6.9,2.1%,-32.3%,nt,9.7%
CCc1ccc(-c2nc(CS(=O)CC(=O)NCCc3ccccc3)c(C)o2)cc1 (configuration not stated),?,9.8,?,5.8%,22.3%,10µM*
Cc1ccc(CNC(=O)C(NS(=O)(=O)c2ccc3nc(C)sc3c2)C(C)C)cc1 (configuration not stated),?,36.4,-11.7%,3.7%,nt,5.4%
COc1ccc(NS(=O)(=O)c2cccc(C(=O)NCC(c3ccc(OC)cc3)N3CCCCC3)c2)cc1 (configuration not stated),nt,-27.0,?,nt,nt,nt
CCN(CC)C(=O)Cn1c(SCC(=O)Nc2ccc(C)c(C)c2)nc2ccccc21,nt,-7.4,nt,nt,nt,4.8%
CC(C)(C)NC[C@H](O)c1cc(O)cc(O)c1,-18.9%,nt,nt,nt,2.1%,nt
COc1ccc(-c2nc3sc(CCNC(=O)c4cc(Cl)ccc4OC)c(C)n3n2)cc1,nt,93.6,nt,nt,nt,3.6%
c1ccc(N2CCN(c3c4c(nc5ncnn35)CCC4)CC2)cc1,?,-62.2*,?,1.3%,13.3%,-0.3%
Cc1c(NCc2cc(Cl)cc(Cl)c2O)c(=O)n(-c2ccccc2)n1C,-19.1%,68.5,?,-0.3%,nt,-2.8%
CN(CC(=O)NCc1ccccc1Cl)S(=O)(=O)c1ccc2c(c1)n(C)c(=O)c(=O)n2C,-6.4%,-0.9,4.2%,0.1%,?,-13.9%
CCC(C(=O)O)C1CCC(C)C(C(C)C(O)C(C)C(=O)C(CC)C2OC3(C=CC(O)[C@@]4(CC[C@](C)(C5CC[C@@](O)(CC)C(C)O5)O4)O3)C(C)CC2C)O1 (some centres not stated),0.213µM*,nt,nt,nt,0.426µM*,nt
OCCCNc1c2ccccc2nc2ccccc12,28.0%,-102.0*,11.2µM*,-3.2%,5.22µM*,0.1%
CCOC(=O)CSc1nc2ccc(N3CCOCC3)cc2c(=O)n1Cc1ccc2c(c1)OCO2,nt,nt,3.98µM*,-1.7%,11.7µM*,-17.1%
